From PubChem BioAssay AID463173 (ICCB-Longwood Screening Facility, Harvard Medical School, 2010)
Among all 52,000 compounds or so, about 4,300 (8.3%) were called active. The sample as a whole holds a higher share of actives than the screen did. Unmarked numbers belong to inactive results. Cut-off read from the data, not from the text of the source: active = survival mostly below about 52% (no sharp cut-off); inactive = mostly above about 56%.

These compounds were tested on DeltatarO mutant (assay: growth inhibition of S. aureus wild type versus tarO mutant, primary screen, teichoic acid synthesis inhibitors, RN4220, OD600 (AID 463173)). Settings: OD600, 18 h, hits give low values, screened at 18.75 µg/mL (by protocol).

Compound	survival
COc1ccc2c(c1)c1c(c(=O)n(Cc3ccccc3)c(=O)n1Cc1ccc(C)cc1)n2C	80%
Cc1cc2oc(C(=O)Nc3sc4c(c3C(=O)NCC3CCCO3)CCCC4)cc(=O)c2cc1C (stereo not drawn)	47% (active)
Cc1cc(C)cc(NC(=O)CCCn2nc(C)c3c(C)n(-c4ccccc4)nc3c2=O)c1	80%
CCN(CC)c1cc(C)c2cc(NC(=O)c3ccccc3OC)ccc2n1	7% (active)
CCOC(=O)c1ccccc1NC(=O)N1CCC(CN2CCCCC2)CC1	83%
CCN(CC)C(=O)N1c2ccccc2Sc2ccccc21	99%
COc1cccc(NC(=O)CN2C=NS(=O)(=O)c3ccccc32)c1	122%
COc1ccc(C(=O)NCc2ccc3c(c2)CCN3C(=O)c2ccccc2)cc1	84%
COc1cccc2c1cc1c(=O)n(CC(=O)N3CCN(c4cc(Cl)ccc4C)CC3)nc(C)n12	74%
COc1ccc(-c2cc(C(F)(F)F)nc(NCCc3ccccc3)n2)cc1	1% (active)
N#Cc1ccc(NC(=O)c2ccc3c(c2)nnn3C2CCCC2)cc1	126%
COc1cccc(NC(=O)CN(C)S(=O)(=O)c2cccs2)c1	108%
CCOC(=O)c1ccc(Nc2c(-c3ccc(N(C)C)cc3)nc3nc[nH]n23)cc1	102%
NC(=O)c1ccccc1NC(=O)CN1c2ccccc2S(=O)(=O)c2ccccc21	92%
CC(C)(C)NC(=O)c1c(N)no[n+]1[O-]	92%
Cc1ccc(NS(=O)(=O)c2ccc3c(c2)CCCN3C(=O)C2CCC2)cc1Cl	107%
CCc1ccc2occ(CC(=O)Nc3c(C(=O)Nc4ccc(OC)cc4)oc4ccccc34)c2c1	84%
COc1ccc(Nc2cc(C(=O)NCCCN(C)C3CCCCC3)c3ccccc3n2)cc1	97%
CC(=O)N1CCCc2cc(S(=O)(=O)N3CCCC(C(=O)NCc4ccccc4Cl)C3)ccc21 (stereo not drawn)	95%
COc1ccc(N2CCN(S(=O)(=O)c3c(C)nc4sc(C)cn4c3=O)CC2)cc1	92%

Compound	survival
O=C(CSc1n[nH]c(-c2ccccc2)n1)N1CCN(c2ccc(F)cc2)CC1	65%
CCN(CC)C(=O)Cn1c(SCC(=O)Nc2ccc(F)cc2)nc2ccccc21	100%
Nc1nn(-c2ccccc2)nc1C(=O)OCc1c(F)cccc1Cl	28% (active)
CCOc1ccc(C(=O)Nc2ccc(-c3nc4cc(C(C)C)ccc4o3)cc2)cc1Cl	65%
Cc1ccc(OCc2nc(-c3ccc(C(=O)NCCc4ccc(Cl)cc4)cc3)oc2C)cc1	84%
CCCC1CC(C)(/C(C)=N\NC(N)=S)OC1=O (stereo not drawn)	98%
COc1cc(C)ccc1OCCSc1nnc(-c2ccc(C)cc2)o1	55%
Cn1nnnc1SCCCNCc1ccc(-c2cccc(Cl)c2)o1	97%
COc1ccc(-c2cc(C(F)(F)F)nc(SCC(=O)N3CCCCC3)n2)cc1	74%
CC(C)c1ccc(C(=O)Nc2cccc3cccnc23)cc1	-1% (active)
N#Cc1c(NC(=O)c2cc3nc(-c4ccc(Br)cc4)cc(C(F)(F)F)n3n2)sc2c1CCCC2	32% (active)
CCN(CC)C(=O)c1sc2c(c1C)c(=O)n(-c1ccc(Cl)c(Cl)c1)c(=O)n2Cc1ccccc1C#N	83%
CN(Cc1ccccc1)Cn1[nH]c(=O)ccc1=O	110%
Cc1ccc2[nH]c(=O)c3cc(C(=O)N(CCCOC(C)C)Cc4ccco4)sc3c2c1	56% (active)
CN1C(C(=O)Nc2cccc(O)c2)=CC(c2ccco2)=NS1(=O)=O	88%
O=C(NCc1ccccc1Cl)C1CCCN(C(=O)c2cnn(-c3ccc(F)cc3)c2-n2cccc2)C1 (stereo not drawn)	67%
Cc1cccc(C(=O)Nc2cc(-c3nc4cccnc4s3)ccc2C)c1	45% (active)
FC(F)(F)c1cccc(N2CCN(c3ncnc4c3nc3n4CCCC3)CC2)c1	95%
COc1cc2[nH]c(=O)n(Cc3ccc(C(=O)N4CCN(c5cc(Cl)ccc5C)CC4)cc3)c(=O)c2cc1OC	58%
CCCN1C(C(=O)c2ccccc2)=C(OC(=O)c2ccc(OC)cc2)c2ccccc2S1(=O)=O	56%

Compound	survival
O=C(NC1CC(=O)N(c2ccc(F)cc2)C1)c1ccc(S(=O)(=O)N2CCOCC2)cc1 (stereo not drawn)	93%
O=C1Nc2ccccc2C1=Nc1ccc(Br)cc1	74%
Nc1nonc1-c1nc2ccccc2n1CC(=O)Nc1ccccc1C(=O)O	45% (active)
Cc1ccccc1-n1c(=O)c2c3c(sc2n2cnnc12)CCCC3	72%
CCC(=O)n1nc(-c2cccnc2)nc1NCc1ccc(F)cc1	88%
CCOC(=O)c1c(S(=O)(=O)NCC(=O)Nc2cccc(CC)c2)c(C)n(C)c1C	84%
COc1ccc(CCNC(=O)CCn2c(=O)c3cccn3c3cccnc32)cc1OC	82%
O=C(COc1ccccc1)OCc1cc(=O)n2nc(-c3cccs3)sc2n1	88%
Cc1c(-c2nsc(NC(=O)c3ccc(Cl)cc3)n2)nnn1-c1ccc(C(C)C)cc1	66%
COC(=O)c1c(NC(=O)c2cc3ccccc3c(=O)o2)sc2c1CCCC2	89%
COc1cc(CNCCSc2nnnn2C)ccc1OCc1ccc(F)cc1	122%
O=C(Cc1ccc(F)cc1)N1CCC(c2nc3c(nnn3Cc3ccc(Cl)cc3)c(=O)[nH]2)CC1	27% (active)
CC1CCN(c2ncnc3c2nnn3C)CC1	92%
COc1cc(C(=O)Nc2nc3c(s2)Cc2c(Br)ccc(OC)c2-3)cc(OC)c1OC	36% (active)
CCOC(=O)c1cnc2c(Cl)c(Cl)ccc2c1Nc1ccc(N(C)C)cc1	80%
Cc1ccc(CNC(=O)c2cnn3c(C)c(Cc4c(F)cccc4Cl)c(C)nc23)cc1	70%
CCc1cccc(NC(=O)Cn2c(C(=O)OC)cc3occc32)c1	92%
COc1ccc(Cl)cc1NCc1nnc2n1CCCCC2	8% (active)
